Assay outcomes (PubChem)
Only some compounds are listed: those with a hit (about 2.6% of all), similar ones and a draw of the others.
PHOSPHO1 inh – PHOSPHO1 (human) inhibition. 1.1% of 290,000 active. Q8TCT1. inhibition, % at 13.3 µM. recombinant PHOSPHO1, absorbance phosphatase assay; in the data active = inhibition above about 60%
Target sequence (Q8TCT1 whole entry, looked up): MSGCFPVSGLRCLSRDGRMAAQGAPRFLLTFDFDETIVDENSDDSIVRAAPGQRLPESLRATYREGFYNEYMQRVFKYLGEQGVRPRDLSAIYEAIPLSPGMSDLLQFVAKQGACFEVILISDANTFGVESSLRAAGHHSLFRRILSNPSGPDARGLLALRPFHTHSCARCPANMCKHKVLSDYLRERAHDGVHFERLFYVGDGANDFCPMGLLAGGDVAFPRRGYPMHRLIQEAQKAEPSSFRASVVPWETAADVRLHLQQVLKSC
APOBEC3G inh – APOBEC3G (human) deaminase inhibition | recombinant A3G, ssDNA deamination FAM/TAMRA fluorescence | inhibition, % at 20 µM | 0.28% of 330,000 active;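 active = inhibition of at least 40% at 20 µM, with no more than 30% in the related APOBEC3A deaminase screen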;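 also: plate controls were DMSO wells with A3G for no effect and wells lacking A3G enzyme for full effect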
PABP polyA inh – PABP-poly(A) binding inhibition | AID 2014 | P11940 | calls only at 35 µM | 1% of 290,000 active | PABP-poly(A) RNA binding, fluorescence polarization;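 also: calls also rest on retests at 20 µM and on dose response follow-up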
MLLE-PAM2 inh – blocks PAM2 peptide binding to the PABP1 MLLE domain; GST-MLLE / FITC-PAM2 fluorescence polarization; P11940; 0.36% of 360,000 active; inhibition, % at 20 µM; AID 588489; in the data active = inhibition above about 35%, passing the limit was not always enough;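 also: plate controls were DMSO wells with GST-MLLE for no effect and wells lacking GST-MLLE protein for full effect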
eIF4H FP inh – inhibitors of RNA binding by human eIF4H. eIF4H fluorescence polarization binding assay. Q15056. inhibition, % at 35 µM. 0.94% of 290,000 active;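 also: calls also rest on retests at 20 µM and on dose response follow-up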
A3A deaminase – human APOBEC3A DNA deaminase inhibition. 0.41% of 330,000 active. inhibition, % at 20 µM. P31941. recombinant A3A, FAM/TAMRA ssDNA deamination fluorescence;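 active = at least 40% inhibition at 20 µM here, with at most 30% in a related deaminase screen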;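 also: plate controls were A3A with DMSO for no effect and wells lacking A3A enzyme for full effect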
* = called active by the depositor; i = inactive; ? = inconclusive; nt = no result given; + = active, no number. Unless noted, no rule for the calls is given here.

SMILES	PHOSPHO1 inh	APOBEC3G inh	PABP polyA inh	MLLE-PAM2 inh	eIF4H FP inh	A3A deaminase
COc1cccc(CN2CCNC(=O)C2CC(=O)N(C)C2CCOCC2)c1OC (stereo unspecified)	66*	-9	i	4	3	-1
O=c1c2c(-c3cccs3)csc2[nH]c(=S)n1-c1ccccc1	67*	-5	i	7	24	3
CC1CC(C)CN(CCCNC(=O)c2ccc(CNS(=O)(=O)c3ccc(F)cc3)cc2)C1 (stereo unspecified)	75*	1	i	-2	8	0
Cc1c(Cl)c(C(=O)NNC(=S)Nc2ccc(F)cc2)nn1C	-68	-2	i	-20	12	0
COc1ccc(OC)c(/C=C/C(=O)N2C(=O)c3cccc(N)c3C2=O)c1	3	0	i	40*	8	0
CS(=O)(=O)N1Cc2ccccc2CC1C(=O)O (stereo unspecified)	32	3	+	12	?	9
CC(C)Cn1[nH]c2c3c(ccc2c1=O)C(=O)c1ccccc1C3=O	34	-1	i	3	-7	3
O=C(NC(=S)N1CCCC1)c1ccccc1Cl	10	-1	i	25	5	-2
CCOc1cc(S(=O)(=O)n2ccnc2)ccc1Cl	-13	-5	i	4	-7	-2
COc1ccc(-c2nc(-c3ccccc3)nc(N3CCN(C)CC3)c2C#N)cc1	44	-5	i	5	0	-2
CCOC(=O)CSc1nnc(SCCN2C(=O)c3ccccc3C2=O)s1	73*	-13	i	-81	-2	-5
CCCCC(=O)NC(=S)NNC(=O)CC#N	95*	9	i	31	22	-5
Cc1ccc(NC(=O)c2c3c(nc4ccccc24)CCC3)cc1S(=O)(=O)N(C)C	-13	8	i	-19	72*	15
CC1=Nc2ccc3ccccc3c2C1(C)C	63*	-9	?	-39	?	-4
CCCCc1cn([C@@H](CCCCN)C(=O)N2CCNCC2)nn1	26	-3	?	49*	?	2
C=CCN(C(=O)Cn1c(C(=O)OC)cc2oc(C)cc21)c1ccccc1	74*	5	i	-5	-1	2
CN(CCn1ccnc1)Cc1cn(-c2ccccc2)nc1-c1ccc2c(c1)OCO2	60*	-11	i	10	4	-7
S=c1[nH]ccc2ccccc12	nt	nt	nt	19	nt	nt
CCCCn1c(SCC(=O)c2cc(OC)ccc2OC)nc2cc(S(N)(=O)=O)ccc21	65*	0	i	-62	-3	4
c1ccc(CCc2nn3c(-c4ccncc4)nnc3s2)cc1	-21	17	i	26	0	7
CCn1c(COc2ccc(C)cc2)nnc1SCc1ccc(C#N)cc1	94*	-1	i	-90	-2	2
CC1(C)CC(=O)C2=C(C1)N(Cc1ccccc1)C(=O)C2(NC(=O)C(C)(C)C)C(F)(F)F (stereo unspecified)	58	-5	i	9	-5	-8
O=C(NCc1ccccc1)C(c1ccncc1)N(C(=O)c1csnn1)C1CC1 (stereo unspecified)	62*	-7	i	-1	-9	-2
CCC1(c2ccccc2)NC(=O)N(CC(=O)Nc2ccc(S(=O)(=O)N3CC(C)CC(C)C3)cc2)C1=O (stereo unspecified)	nt	-4	nt	-2	nt	2
Cc1ccc([N+](=O)[O-])cc1NC(=S)NC(=O)C(C)(C)C	-9	-4	i	17	-11	0
SMILES	PHOSPHO1 inh	APOBEC3G inh	PABP polyA inh	MLLE-PAM2 inh	eIF4H FP inh	A3A deaminase
Cc1c(C2(O)CCCCC2)[nH]c2ncccc12	nt	-6	nt	-9	nt	-4
COc1cccc(OCC(Cn2cnc3ccccc32)OC(C)=O)c1 (stereo unspecified)	-8	-3	i	12	-5	-1
Cc1ccc(NN2C(=O)C=C(c3ccccc3)C2=O)cc1	61*	0	i	17	-2	-2
Cc1snc2sc(C(=O)c3ccc(Br)cc3)c(N)c12	86*	-5	i	-4	14	-3
c1cnc2ccc(C(c3nnnn3C3CCCC3)N3CCN(c4nc5ccccc5s4)CC3)cc2c1 (stereo unspecified)	-29	-8	+	-7	+	-4
O=C(CSc1ncnc2c(-c3ccc(Cl)cc3)nsc12)c1ccccc1	73*	2	i	7	-4	3
CN(C)c1ccc(NC(=O)c2sc(SCC(=O)Nc3ccc(Br)cc3)nc2N)cc1	-32	-1	i	10	4	-2
Cc1cccc(N=C2NC(=O)/C(=C/c3cccn3C)S2)c1	33	-11	i	-22	11	-4
CSc1ccccc1NC(=S)Nc1ccc(S(N)(=O)=O)cc1	-13	-7	i	36*	4	-5
O=C(NC(=S)Nc1ccc2c(c1)OCCO2)c1ccccc1F	47	-8	i	7	2	2
COc1ccc(C(=O)Nc2ccc(S(=O)(=O)Nc3ncccn3)cc2)cc1OC	60*	-10	i	5	9	-3
COc1ccc(/C(O)=C2/C(=O)C(=O)N(CC3CCCO3)C2c2ccc(O)c(OC)c2)cc1 (stereo unspecified)	32	-2	+	17	+	-2
CCOC(=O)c1sc(NC(C)=O)nc1-c1ccccc1	27	-7	i	-15	-2	-2
COC/C=C/C1=CC2=CC(=O)C(C)(OC(=O)c3cnc4ccccc4n3)C(=O)C2=CN1Cc1ccc(OC)cc1 (stereo unspecified)	31	8	i	6	50*	7
CN(C)S(=O)(=O)c1cccc(-c2nn(-c3ccccc3)cc2/C=C2\SC(=S)NC2=O)c1	-8	nt	+	-82	?	nt
COCC(C)n1c(SCC(=O)Nc2cccnc2Cl)nc2ccccc2c1=O (stereo unspecified)	nt	nt	nt	-8	nt	nt
Cc1cc2cc(CNC(=O)Cc3ccc([N+](=O)[O-])cc3)ccc2[nH]1	21	-3	i	9	8	-5
NS(=O)(=O)c1cnccc1Nc1cccc(F)c1	nt	-7	nt	2	nt	-3
COc1cc(NC(=O)COC(=O)c2cnccn2)c(C)cc1[N+](=O)[O-]	10	-7	i	-17	0	-2
Cc1ccc(-c2c[n+](Cc3cccc(Cl)c3)c3n2CCC3)cc1	27	4	i	2	-13	-1
NC(=O)CN(c1ccccc1)C1SC(=O)N(Cc2ccccc2)C1=O (stereo unspecified)	7	-3	i	45*	-2	9
CCN(CC)c1ccc(NC(=O)Nc2ccc(C(C)=O)cc2)cc1	85*	-10	i	3	-4	-4
CCOc1ccccc1Nc1nc(-c2sc(NC(=O)c3ccccc3)nc2C)cs1	88*	9	i	nt	0	2
O=c1cc(CSc2nnc(NC3CCCCC3)s2)nc2sccn12	48	-1	i	0	-2	7
